# Laboratory results published in the supplement of paper PMC8728848.
# The sample as a whole holds a higher share of the strongest signals than the screen did.
# Experiments:
# Assay in all cases: glycan array binding signal (z-score within array); higher = stronger binding
# Conditions in all cases: glycan notation: IUPAC condensed, linker removed
# Fuc(a1-2)Gal = biological target: Fuc(a1-2)Gal
# How it was run: (§1)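 The binding signal is a Z-score computed within each array. Data were drawn from 3228 arrays in the Consortium for Functional Glycomics database, restricted to those with a known protein sequence. Scores were averaged over arrays of the same protein sequence at different concentrations or buffers, and over linkers, and negative values can be taken as non-binding.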
# [1] = biological target: Fuc(a1-2)Gal(b1-4)GlcNAc(b1-3)GalNAc
# How it was run: as §1
# [2] = biological target: Fuc(a1-2)Gal(b1-4)[Fuc(a1-3)]GlcNAc
# How it was run: as §1
# [3] = biological target: Fuc(a1-2)[Gal(a1-3)]Gal(b1-3)GlcNAc(b1-6)GalNAc
# How it was run: as §1
# [4] = biological target: Fuc(a1-2)[GalNAc(a1-3)]Gal(b1-3)GlcNAc(b1-2)Man(a1-3)[Fuc(a1-2)[GalNAc(a1-3)]Gal(b1-3)GlcNAc(b1-2)Man(a1-6)]Man(b1-4)GlcNAc(b1-4)GlcNAc
# How it was run: as §1
# [5] = biological target: Fuc(a1-2)[GalNAc(a1-3)]Gal(b1-4)GlcNAc(b1-2)Man(a1-3)[Fuc(a1-2)[GalNAc(a1-3)]Gal(b1-4)GlcNAc(b1-2)Man(a1-6)]Man(b1-4)GlcNAc(b1-4)GlcNAc
# How it was run: as §1
# [6] = biological target: Fuc(a1-2)[GalNAc(a1-3)]Gal(b1-4)GlcNAc(b1-3)Gal(b1-4)GlcNAc(b1-3)Gal(b1-4)GlcNAc
# How it was run: as §1
# [7] = biological target: Fuc(a1-2)[GalNAc(a1-3)]Gal(b1-4)[Fuc(a1-3)]GlcNAc
# How it was run: as §1
# Fuc(a1-3)GlcNAc = biological target: Fuc(a1-3)GlcNAc
# How it was run: as §1
# [8] = biological target: Fuc(a1-3)[Gal(b1-4)]GlcNAc(b1-3)GalNAc
# How it was run: as §1
# [9] = biological target: Fuc(a1-3)[Gal3S(b1-4)]GlcNAc
# How it was run: as §1
# [10] = biological target: Fuc(a1-3)[GalNAc(b1-4)]GlcNAc
# How it was run: as §1
# [11] = biological target: Gal(a1-3)Gal(b1-3)GlcNAc(b1-3)GalNAc
# How it was run: as §1
# [12] = biological target: Gal(a1-3)[Gal(a1-4)]Gal(b1-4)GlcNAc
# How it was run: as §1
# Gal(b1-3)Gal = biological target: Gal(b1-3)Gal
# How it was run: as §1
# Gal(b1-3)GlcNAc(b1-2)Man = biological target: Gal(b1-3)GlcNAc(b1-2)Man
# How it was run: as §1
# [13] = biological target: Gal(b1-3)GlcNAc(b1-2)Man(a1-3)[Gal(b1-3)GlcNAc(b1-2)Man(a1-6)]Man(b1-4)GlcNAc(b1-4)GlcNAc
# How it was run: as §1
# [14] = biological target: Gal(b1-3)GlcNAc(b1-3)Gal(b1-3)GlcNAc
# How it was run: as §1
# [15] = biological target: Gal(b1-3)[Fuc(a1-4)]GlcNAc(b1-3)Gal(b1-3)[Fuc(a1-4)]GlcNAc
# How it was run: as §1
# [16] = biological target: Gal(b1-4)GlcNAc(b1-2)Man(a1-3)[Gal(b1-4)GlcNAc(b1-2)Man(a1-6)]Man(b1-4)GlcNAc(b1-4)GlcNAc
# How it was run: as §1
# [17] = biological target: Gal(b1-4)GlcNAc(b1-2)[Gal(b1-4)GlcNAc(b1-6)]Man(a1-6)[Gal(b1-4)GlcNAc(b1-2)Man(a1-3)]Man(b1-4)GlcNAc(b1-4)[Fuc(a1-6)]GlcNAc
# How it was run: as §1
# [18] = biological target: Gal(b1-4)GlcNAc(b1-3)Gal(b1-4)GlcNAc
# How it was run: as §1
# [19] = biological target: Gal(b1-4)GlcNAc(b1-3)Gal(b1-4)GlcNAc(b1-3)Gal(b1-4)GlcNAc
# How it was run: as §1
# [20] = biological target: Gal(b1-4)GlcNAc(b1-3)Gal(b1-4)GlcNAc(b1-3)Gal(b1-4)GlcNAc(b1-2)[Gal(b1-4)GlcNAc(b1-3)Gal(b1-4)GlcNAc(b1-3)Gal(b1-4)GlcNAc(b1-6)]Man(a1-6)[Gal(b1-4)GlcNAc(b1-3)Gal(b1-4)GlcNAc(b1-3)Gal(b1-4)GlcNAc(b1-2)Man(a1-3)]Man(b1-4)GlcNAc(b1-4)[Fuc(a1-6)]GlcNAc
# How it was run: as §1
# [21] = biological target: Gal(b1-4)GlcNAc(b1-3)Gal(b1-4)GlcNAc(b1-3)Gal(b1-4)GlcNAc(b1-3)Gal(b1-4)GlcNAc(b1-3)Gal(b1-4)GlcNAc(b1-2)Man(a1-3)[Gal(b1-4)GlcNAc(b1-3)Gal(b1-4)GlcNAc(b1-3)Gal(b1-4)GlcNAc(b1-3)Gal(b1-4)GlcNAc(b1-3)Gal(b1-4)GlcNAc(b1-2)Man(a1-6)]Man(b1-4)GlcNAc(b1-4)GlcNAc
# How it was run: as §1
# [22] = biological target: Gal(b1-4)GlcNAc(b1-3)[Gal(b1-4)GlcNAc(b1-6)]Gal(b1-4)GlcNAc
# How it was run: as §1
# Gal(b1-4)GlcNAc6P = biological target: Gal(b1-4)GlcNAc6P
# How it was run: as §1
# Gal(b1-6)Gal = biological target: Gal(b1-6)Gal
# How it was run: as §1
# Gal6S(b1-3)GlcNAc = biological target: Gal6S(b1-3)GlcNAc
# How it was run: as §1
# Gal6S(b1-3)GlcNAc6S = biological target: Gal6S(b1-3)GlcNAc6S
# How it was run: as §1
# Glc(a1-6)Glc(a1-6)Glc = biological target: Glc(a1-6)Glc(a1-6)Glc
# How it was run: as §1
# GlcA(b1-6)Gal = biological target: GlcA(b1-6)Gal
# How it was run: as §1
# [23] = biological target: GlcA3S(b1-3)Gal(b1-4)GlcNAc(b1-2)Man
# How it was run: as §1
# [24] = biological target: GlcNAc(b1-2)Man(a1-3)[GlcNAc(b1-2)Man(a1-6)]Man(b1-4)GlcNAc(b1-4)[Fuc(a1-6)]GlcNAc
# How it was run: as §1
# [25] = biological target: GlcNAc(b1-2)[GlcNAc(b1-4)]Man(a1-3)[GlcNAc(b1-2)Man(a1-6)]Man(b1-4)GlcNAc(b1-4)GlcNAc
# How it was run: as §1
# [26] = biological target: GlcNAc(b1-3)[GlcNAc(b1-6)]Gal(b1-4)GlcNAc
# How it was run: as §1
# [27] = biological target: GlcNAc(b1-3)[GlcNAc(b1-6)]GalNAc
# How it was run: as §1
# GlcNAc(b1-6)GalNAc = biological target: GlcNAc(b1-6)GalNAc
# How it was run: as §1
# [28] = biological target: Neu5Ac(a2-3)Gal(b1-3)GalNAc(b1-3)Gal(a1-4)Gal(b1-4)Glc
# How it was run: as §1
# [29] = biological target: Neu5Ac(a2-3)Gal(b1-3)GlcNAc(b1-2)Man
# How it was run: as §1
# [30] = biological target: Neu5Ac(a2-3)Gal(b1-4)GlcNAc(b1-2)Man(a1-3)[Neu5Ac(a2-6)Gal(b1-4)GlcNAc(b1-2)Man(a1-6)]Man(b1-4)GlcNAc(b1-4)GlcNAc
# How it was run: as §1
# [31] = biological target: Neu5Ac(a2-3)Gal(b1-4)GlcNAc(b1-2)[Neu5Ac(a2-3)Gal(b1-4)GlcNAc(b1-4)]Man(a1-3)[GlcNAc(b1-4)][Neu5Ac(a2-3)Gal(b1-4)GlcNAc(b1-2)[Neu5Ac(a2-3)Gal(b1-4)GlcNAc(b1-6)]Man(a1-6)]Man(b1-4)GlcNAc(b1-4)GlcNAc
# How it was run: as §1
# [32] = biological target: Neu5Ac(a2-3)Gal(b1-4)GlcNAc(b1-2)[Neu5Ac(a2-3)Gal(b1-4)GlcNAc(b1-4)]Man(a1-3)[GlcNAc(b1-4)][Neu5Ac(a2-3)Gal(b1-4)GlcNAc(b1-4)Man(a1-6)]Man(b1-4)GlcNAc(b1-4)GlcNAc
# How it was run: as §1
# [33] = biological target: Neu5Ac(a2-3)Gal(b1-4)GlcNAc(b1-3)Gal(b1-4)[Fuc(a1-3)]GlcNAc
# How it was run: as §1
# [34] = biological target: Neu5Ac(a2-6)Gal(b1-4)GlcNAc(b1-3)Gal(b1-3)GlcNAc
# How it was run: as §1
# [35] = biological target: Neu5Ac(a2-6)Gal(b1-4)GlcNAc(b1-3)Gal(b1-4)GlcNAc(b1-2)Man(a1-3)[Neu5Ac(a2-6)Gal(b1-4)GlcNAc(b1-3)Gal(b1-4)GlcNAc(b1-2)Man(a1-6)]GalNAc
# How it was run: as §1
# [36] = biological target: Neu5Ac(a2-6)Gal(b1-4)GlcNAc(b1-3)Gal(b1-4)GlcNAc(b1-6)[Gal(b1-3)]GalNAc
# How it was run: as §1
# [37] = biological target: Neu5Ac(a2-6)Gal(b1-4)GlcNAc(b1-3)[Neu5Ac(a2-6)Gal(b1-4)GlcNAc(b1-6)]GalNAc
# How it was run: as §1
# [38] = biological target: Neu5Ac(a2-6)Gal(b1-4)GlcNAc(b1-6)[Gal(b1-3)]GalNAc
# How it was run: as §1
# [39] = biological target: Neu5Ac(a2-8)Neu5Ac(a2-3)[GalNAc(b1-4)]Gal(b1-4)Glc
# How it was run: as §1
# [40] = biological target: Neu5Ac(b2-6)Gal(b1-4)GlcNAc
# How it was run: as §1
binder,measurement,setting,value
Clec18A (Homo sapiens) (protein) PFHTCDLRIDGDCFMVSSEADTYYRARMKCQRKGGVLAQIKRQKVQDILAFYLGRLETTNEVIDSDFETRNFWIGLTYKTAKDSFRWATGEHQAFTSFAFGQPDNHGFGNCVELQASAAFNWNDQRCKTRNRYICQ,glycan array binding signal (z-score),Fuc(a1-2)Gal,-0.536
same,glycan array binding signal (z-score),[1],-0.366
same,glycan array binding signal (z-score),[2],-0.32
same,glycan array binding signal (z-score),[3],1.74
same,glycan array binding signal (z-score),[4],-0.538
same,glycan array binding signal (z-score),[5],4.62
same,glycan array binding signal (z-score),[6],-0.814
same,glycan array binding signal (z-score),[7],-0.083
same,glycan array binding signal (z-score),Fuc(a1-3)GlcNAc,-0.783
same,glycan array binding signal (z-score),[8],-0.458
same,glycan array binding signal (z-score),[9],0.178
same,glycan array binding signal (z-score),[10],0.38
same,glycan array binding signal (z-score),[11],-0.324
same,glycan array binding signal (z-score),[12],2.29
same,glycan array binding signal (z-score),Gal(b1-3)Gal,-0.801
same,glycan array binding signal (z-score),Gal(b1-3)GlcNAc(b1-2)Man,-0.886
same,glycan array binding signal (z-score),[13],0.56
same,glycan array binding signal (z-score),[14],4.51
same,glycan array binding signal (z-score),[15],0.734
same,glycan array binding signal (z-score),[16],1.15
same,glycan array binding signal (z-score),[17],3.1
same,glycan array binding signal (z-score),[18],3.23
same,glycan array binding signal (z-score),[19],0.45
same,glycan array binding signal (z-score),[20],3.83
same,glycan array binding signal (z-score),[21],0.263
same,glycan array binding signal (z-score),[22],0.596
same,glycan array binding signal (z-score),Gal(b1-4)GlcNAc6P,0.093
same,glycan array binding signal (z-score),Gal(b1-6)Gal,3
same,glycan array binding signal (z-score),Gal6S(b1-3)GlcNAc,3.79
same,glycan array binding signal (z-score),Gal6S(b1-3)GlcNAc6S,-0.347
same,glycan array binding signal (z-score),Glc(a1-6)Glc(a1-6)Glc,-0.771
same,glycan array binding signal (z-score),GlcA(b1-6)Gal,8.1
same,glycan array binding signal (z-score),[23],-0.619
same,glycan array binding signal (z-score),[24],-0.289
same,glycan array binding signal (z-score),[25],-0.935
same,glycan array binding signal (z-score),[26],-0.673
same,glycan array binding signal (z-score),[27],-0.327
same,glycan array binding signal (z-score),GlcNAc(b1-6)GalNAc,0.314
same,glycan array binding signal (z-score),[28],2.87
same,glycan array binding signal (z-score),[29],1.04
same,glycan array binding signal (z-score),[30],-0.398
same,glycan array binding signal (z-score),[31],-0.652
same,glycan array binding signal (z-score),[32],-0.566
same,glycan array binding signal (z-score),[33],-0.342
same,glycan array binding signal (z-score),[34],-0.391
same,glycan array binding signal (z-score),[35],-0.045
same,glycan array binding signal (z-score),[36],0.884
same,glycan array binding signal (z-score),[37],3.01
same,glycan array binding signal (z-score),[38],1.17
same,glycan array binding signal (z-score),[39],4.6
same,glycan array binding signal (z-score),[40],0.965
